These results are taken from PubChem BioAssay AID488807 (Broad Institute, 2010).

Entries with a potency or affinity are not part of this list. Results filed as inconclusive are left out. Activity calls are given as the source filed them. The rule behind the calls is not given here.

This assay in a line: growth inhibition of resistant C. albicans, dose response, CaCi-8, fluconazole, Alamar Blue, dry powder (AID 488807). Conditions: C. albicans CaCi-8 + fluconazole, 48 h; series mostly up to 26 µM. (The colour change of resazurin is a common sign of viable cells or microbes.)
In the case of `O=C(O)c1nn(Cc2ccc(Cl)cc2)c2ccccc12`, the result was inactive.
Regarding `O=C(c1ccc(Cl)cc1)N1CCN(c2cc(C(F)(F)F)nc3ccccc23)CC1`, the result was inactive.
For `O=C(Cn1nc(-c2ccccc2)c2ccccc21)N1CCc2ccccc2C1`, the outcome was inactive.
Consider `O=C(Cn1c2ccccc2c2nc3n(c(=O)c21)CCCS3)c1ccc(F)cc1`, for which the result was inactive.
For `CCCNC(=O)Cn1nc(-c2ccccc2)c2cc(Cl)ccc21`, the result was inactive.
For `O=C(Cn1c2ccccc2c2nc3n(c(=O)c21)CCS3)NCCc1ccc(Cl)cc1`, the outcome was inactive.
Take `O=C(Cn1nc(-c2ccccc2)c2cc(Cl)ccc21)N1CCOCC1`: the outcome was inactive.
As to `COc1ccc2c(c1)c1nc3n(c(=O)c1n2CC(=O)N1CCC(C)CC1)CCS3`, the activity change, negative = inhibition was 13% [at 2.6 µM] (inactive).
For the compound `COc1ccc2c(c1)c1nc3n(c(=O)c1n2CC(=O)N1CCC(Cc2ccccc2)CC1)CCS3`, the outcome was inactive.
Turning to `CCOC(=O)c1nn(Cc2ccc(Cl)cc2)c2ccccc12`, the outcome was inactive.
With `CCCNC(=O)Cn1nc(-c2ccccc2)c2ccccc21`, the outcome was inactive.
For `COc1ccc(OC)c2c(C)cc(N3CCN(C(=O)c4ccc(Cl)cc4)CC3)nc12`, the outcome was inactive.
As for `O=S(=O)(c1ccc(Cl)cc1)N1CCN(c2ccnc3cc(Cl)ccc23)CC1`, the result was inactive.
In the case of `Cc1nn(S(C)(=O)=O)c2ccccc12`, the outcome was inactive.
Take `COC(=O)Cn1nc(C)c2ccccc21`: the outcome was inactive.
As to `CCOC(=O)c1c2ccccc2nn1Cc1ccc(Cl)cc1`, the outcome was inactive.
For `O=C(Cn1nc(C(=O)N2CCCCC2)c2ccccc21)N1CCOCC1`, the result was inactive.
Consider `c1ccc(-c2n[nH]c3ccccc23)cc1`, for which the result was inactive.
Consider `O=C(Cn1nc(-c2ccccc2)c2ccccc21)NCc1ccc(Cl)cc1`, for which the result was inactive.
